Reference: the supplement of paper PMC11732987, “Enantioselective OTUD7B fragment discovery through chemoproteomics screening and high-throughput optimisation” (Communications Chemistry, 2025)

Columns and labels:
Test in all cases: log2 ratio of Biotin-Ahx-Ub-VS probe labelling (fragment/DMSO); higher = less target engagement (more negative = stronger competition), active = hit call of the paper (q ≤ 0.05, log2 ratio ≤ -1)
Conditions in all cases: compound concentration: 200 uM; treatment time: 3 h
[1] = biological target: T1, USP42 (UniProt Q9H9J4)
T1 sequence (whole entry): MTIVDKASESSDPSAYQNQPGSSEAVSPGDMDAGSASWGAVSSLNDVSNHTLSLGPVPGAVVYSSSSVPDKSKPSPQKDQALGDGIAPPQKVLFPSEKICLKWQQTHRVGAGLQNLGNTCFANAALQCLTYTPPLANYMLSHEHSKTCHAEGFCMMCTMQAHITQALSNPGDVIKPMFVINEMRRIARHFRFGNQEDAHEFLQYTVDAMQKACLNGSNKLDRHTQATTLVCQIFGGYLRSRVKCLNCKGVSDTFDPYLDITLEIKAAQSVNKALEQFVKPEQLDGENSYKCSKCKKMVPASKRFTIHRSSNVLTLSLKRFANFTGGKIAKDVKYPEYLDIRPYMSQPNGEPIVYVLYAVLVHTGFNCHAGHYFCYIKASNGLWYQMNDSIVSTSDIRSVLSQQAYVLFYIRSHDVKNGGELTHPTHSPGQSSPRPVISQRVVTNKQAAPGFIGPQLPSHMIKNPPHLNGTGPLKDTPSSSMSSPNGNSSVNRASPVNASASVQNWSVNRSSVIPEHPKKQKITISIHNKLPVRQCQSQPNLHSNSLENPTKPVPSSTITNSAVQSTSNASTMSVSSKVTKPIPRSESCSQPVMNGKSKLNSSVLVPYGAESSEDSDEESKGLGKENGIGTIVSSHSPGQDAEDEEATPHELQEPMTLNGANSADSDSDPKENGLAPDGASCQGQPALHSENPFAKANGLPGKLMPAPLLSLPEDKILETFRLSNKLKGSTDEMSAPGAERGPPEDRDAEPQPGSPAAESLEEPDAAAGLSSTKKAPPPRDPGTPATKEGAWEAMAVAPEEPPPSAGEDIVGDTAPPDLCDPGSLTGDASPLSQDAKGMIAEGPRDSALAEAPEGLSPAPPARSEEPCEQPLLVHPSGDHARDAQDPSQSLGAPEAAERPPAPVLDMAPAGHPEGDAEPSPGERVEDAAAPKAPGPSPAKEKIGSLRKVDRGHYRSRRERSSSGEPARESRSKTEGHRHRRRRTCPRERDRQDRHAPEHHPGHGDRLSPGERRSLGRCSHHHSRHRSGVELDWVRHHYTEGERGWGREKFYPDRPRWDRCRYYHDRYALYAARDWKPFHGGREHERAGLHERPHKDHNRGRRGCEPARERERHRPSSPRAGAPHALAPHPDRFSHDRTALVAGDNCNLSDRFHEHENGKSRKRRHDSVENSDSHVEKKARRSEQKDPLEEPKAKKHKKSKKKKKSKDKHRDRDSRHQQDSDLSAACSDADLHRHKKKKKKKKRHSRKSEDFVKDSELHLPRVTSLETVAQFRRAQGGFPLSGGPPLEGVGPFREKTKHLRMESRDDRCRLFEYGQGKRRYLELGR
Outline: (§1)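 Labelled DUBs were enriched with NeutrAvidin, digested with LysC and trypsin, and run by diaPASEF LC-MS/MS. The labelling used Biotin-Ahx-Ub-VS at 0.5 µM final for 1 h on HEK293T lysate (495 µg per sample) previously treated in triplicate with fragment at 200 µM or vehicle for 3 h. Values are average log2 fragment/vehicle ratios by unpaired t-test on global-median-normalised Spectronaut quantities of proteins with ≥2 unique peptides.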

[2] = biological target: USP46 (UniProt P62068)
Chain of USP46 (P62068 whole entry): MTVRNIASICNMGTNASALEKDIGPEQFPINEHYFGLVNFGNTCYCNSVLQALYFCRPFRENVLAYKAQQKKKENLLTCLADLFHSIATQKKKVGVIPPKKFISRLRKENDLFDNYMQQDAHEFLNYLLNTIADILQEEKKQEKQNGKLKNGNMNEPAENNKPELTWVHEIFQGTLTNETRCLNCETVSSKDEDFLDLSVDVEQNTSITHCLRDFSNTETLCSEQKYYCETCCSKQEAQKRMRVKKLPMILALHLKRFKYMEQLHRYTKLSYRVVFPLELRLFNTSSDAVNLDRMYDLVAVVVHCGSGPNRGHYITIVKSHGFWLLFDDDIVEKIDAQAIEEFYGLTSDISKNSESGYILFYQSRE
Outline: as §1

[3] = biological target: T2, USP47 (UniProt Q96K76)
T2 sequence (whole entry): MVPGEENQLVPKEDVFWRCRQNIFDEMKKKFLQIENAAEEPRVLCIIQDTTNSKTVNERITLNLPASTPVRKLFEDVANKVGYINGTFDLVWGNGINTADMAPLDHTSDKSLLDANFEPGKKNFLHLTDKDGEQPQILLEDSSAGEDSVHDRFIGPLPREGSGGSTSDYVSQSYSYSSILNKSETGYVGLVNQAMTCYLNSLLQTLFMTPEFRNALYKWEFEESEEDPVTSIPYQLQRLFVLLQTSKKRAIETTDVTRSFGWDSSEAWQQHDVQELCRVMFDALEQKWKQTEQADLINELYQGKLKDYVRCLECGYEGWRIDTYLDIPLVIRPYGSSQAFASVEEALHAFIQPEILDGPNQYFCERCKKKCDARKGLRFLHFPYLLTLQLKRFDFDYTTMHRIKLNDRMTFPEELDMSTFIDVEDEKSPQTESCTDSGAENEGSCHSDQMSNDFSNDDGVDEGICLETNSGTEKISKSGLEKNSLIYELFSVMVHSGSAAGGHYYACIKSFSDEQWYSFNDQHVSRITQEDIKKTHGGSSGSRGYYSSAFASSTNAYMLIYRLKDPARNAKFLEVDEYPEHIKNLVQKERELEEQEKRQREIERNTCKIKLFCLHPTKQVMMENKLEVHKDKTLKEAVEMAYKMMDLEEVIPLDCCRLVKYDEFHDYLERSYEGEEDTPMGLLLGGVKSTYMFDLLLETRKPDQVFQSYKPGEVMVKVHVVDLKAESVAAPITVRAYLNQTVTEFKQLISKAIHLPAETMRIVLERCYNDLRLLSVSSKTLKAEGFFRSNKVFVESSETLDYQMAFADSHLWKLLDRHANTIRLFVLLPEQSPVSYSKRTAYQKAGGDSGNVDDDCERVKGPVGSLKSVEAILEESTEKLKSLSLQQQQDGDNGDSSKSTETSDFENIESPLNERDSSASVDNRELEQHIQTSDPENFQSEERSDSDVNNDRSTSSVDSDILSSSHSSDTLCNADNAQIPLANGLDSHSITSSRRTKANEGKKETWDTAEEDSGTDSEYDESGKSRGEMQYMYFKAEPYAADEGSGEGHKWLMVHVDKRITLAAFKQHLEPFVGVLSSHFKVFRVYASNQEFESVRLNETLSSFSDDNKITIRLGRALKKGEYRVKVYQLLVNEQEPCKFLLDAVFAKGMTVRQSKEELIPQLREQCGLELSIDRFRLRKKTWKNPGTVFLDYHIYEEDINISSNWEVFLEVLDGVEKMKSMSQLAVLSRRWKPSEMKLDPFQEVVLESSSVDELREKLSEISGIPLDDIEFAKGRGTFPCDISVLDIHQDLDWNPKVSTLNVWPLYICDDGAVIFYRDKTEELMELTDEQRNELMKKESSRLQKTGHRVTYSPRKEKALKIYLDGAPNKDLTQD
Outline: as §1

[4] = biological target: T3, USP48 (UniProt Q86UV5)
T3 sequence (whole entry): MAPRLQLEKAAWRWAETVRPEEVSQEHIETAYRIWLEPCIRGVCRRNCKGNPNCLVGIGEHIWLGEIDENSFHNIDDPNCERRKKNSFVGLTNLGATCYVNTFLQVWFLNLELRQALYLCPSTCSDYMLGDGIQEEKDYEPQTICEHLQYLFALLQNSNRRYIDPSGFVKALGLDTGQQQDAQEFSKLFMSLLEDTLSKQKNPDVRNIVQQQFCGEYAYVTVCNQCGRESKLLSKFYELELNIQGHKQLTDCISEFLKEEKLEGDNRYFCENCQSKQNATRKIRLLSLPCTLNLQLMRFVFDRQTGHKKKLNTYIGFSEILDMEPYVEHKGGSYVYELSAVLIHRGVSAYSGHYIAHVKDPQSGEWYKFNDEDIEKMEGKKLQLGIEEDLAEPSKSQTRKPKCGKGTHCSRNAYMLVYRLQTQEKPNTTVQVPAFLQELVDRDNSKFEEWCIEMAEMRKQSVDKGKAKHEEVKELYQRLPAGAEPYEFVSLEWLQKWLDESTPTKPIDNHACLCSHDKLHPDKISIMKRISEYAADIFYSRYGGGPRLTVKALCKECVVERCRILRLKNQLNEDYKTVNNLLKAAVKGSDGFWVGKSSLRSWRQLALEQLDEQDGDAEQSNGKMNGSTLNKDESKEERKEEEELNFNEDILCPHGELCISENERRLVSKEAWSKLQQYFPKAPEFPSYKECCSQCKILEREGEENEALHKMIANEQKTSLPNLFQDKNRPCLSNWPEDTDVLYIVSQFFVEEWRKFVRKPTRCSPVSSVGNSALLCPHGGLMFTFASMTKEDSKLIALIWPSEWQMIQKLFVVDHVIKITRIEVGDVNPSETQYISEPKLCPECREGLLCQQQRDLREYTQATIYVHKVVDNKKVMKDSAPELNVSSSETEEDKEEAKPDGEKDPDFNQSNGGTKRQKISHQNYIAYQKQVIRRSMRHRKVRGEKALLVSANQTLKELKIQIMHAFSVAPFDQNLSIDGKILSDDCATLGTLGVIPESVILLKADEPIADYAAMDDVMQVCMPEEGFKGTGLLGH
Outline: as §1

[5] = biological target: T4, USP5 (UniProt P45974)
T4 sequence (whole entry): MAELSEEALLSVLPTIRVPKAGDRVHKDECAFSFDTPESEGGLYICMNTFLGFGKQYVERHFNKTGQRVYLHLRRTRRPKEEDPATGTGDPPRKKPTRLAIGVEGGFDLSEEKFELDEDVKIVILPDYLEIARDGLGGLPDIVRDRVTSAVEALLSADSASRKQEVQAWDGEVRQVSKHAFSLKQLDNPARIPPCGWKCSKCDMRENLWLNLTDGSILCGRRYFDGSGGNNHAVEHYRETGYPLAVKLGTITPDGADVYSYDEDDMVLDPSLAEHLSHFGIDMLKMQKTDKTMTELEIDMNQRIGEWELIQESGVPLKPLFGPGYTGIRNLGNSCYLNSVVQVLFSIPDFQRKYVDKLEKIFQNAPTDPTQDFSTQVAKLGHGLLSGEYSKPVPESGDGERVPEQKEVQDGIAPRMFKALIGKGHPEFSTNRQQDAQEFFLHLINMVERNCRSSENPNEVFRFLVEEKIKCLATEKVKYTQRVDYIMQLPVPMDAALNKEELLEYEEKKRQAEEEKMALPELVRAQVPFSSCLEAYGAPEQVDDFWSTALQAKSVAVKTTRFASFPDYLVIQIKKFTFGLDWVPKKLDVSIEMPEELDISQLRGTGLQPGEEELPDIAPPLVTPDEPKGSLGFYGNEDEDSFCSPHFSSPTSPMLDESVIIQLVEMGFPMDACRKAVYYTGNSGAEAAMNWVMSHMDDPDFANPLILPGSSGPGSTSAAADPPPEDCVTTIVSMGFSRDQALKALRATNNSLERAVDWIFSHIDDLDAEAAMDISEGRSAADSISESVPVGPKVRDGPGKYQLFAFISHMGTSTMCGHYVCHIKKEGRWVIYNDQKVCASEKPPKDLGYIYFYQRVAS
Outline: as §1

[6] = biological target: USP54 (UniProt Q70EL1)
Outline: as §1

[7] = biological target: USP7 (UniProt Q93009)
Chain of USP7 (Q93009 whole entry, looked up): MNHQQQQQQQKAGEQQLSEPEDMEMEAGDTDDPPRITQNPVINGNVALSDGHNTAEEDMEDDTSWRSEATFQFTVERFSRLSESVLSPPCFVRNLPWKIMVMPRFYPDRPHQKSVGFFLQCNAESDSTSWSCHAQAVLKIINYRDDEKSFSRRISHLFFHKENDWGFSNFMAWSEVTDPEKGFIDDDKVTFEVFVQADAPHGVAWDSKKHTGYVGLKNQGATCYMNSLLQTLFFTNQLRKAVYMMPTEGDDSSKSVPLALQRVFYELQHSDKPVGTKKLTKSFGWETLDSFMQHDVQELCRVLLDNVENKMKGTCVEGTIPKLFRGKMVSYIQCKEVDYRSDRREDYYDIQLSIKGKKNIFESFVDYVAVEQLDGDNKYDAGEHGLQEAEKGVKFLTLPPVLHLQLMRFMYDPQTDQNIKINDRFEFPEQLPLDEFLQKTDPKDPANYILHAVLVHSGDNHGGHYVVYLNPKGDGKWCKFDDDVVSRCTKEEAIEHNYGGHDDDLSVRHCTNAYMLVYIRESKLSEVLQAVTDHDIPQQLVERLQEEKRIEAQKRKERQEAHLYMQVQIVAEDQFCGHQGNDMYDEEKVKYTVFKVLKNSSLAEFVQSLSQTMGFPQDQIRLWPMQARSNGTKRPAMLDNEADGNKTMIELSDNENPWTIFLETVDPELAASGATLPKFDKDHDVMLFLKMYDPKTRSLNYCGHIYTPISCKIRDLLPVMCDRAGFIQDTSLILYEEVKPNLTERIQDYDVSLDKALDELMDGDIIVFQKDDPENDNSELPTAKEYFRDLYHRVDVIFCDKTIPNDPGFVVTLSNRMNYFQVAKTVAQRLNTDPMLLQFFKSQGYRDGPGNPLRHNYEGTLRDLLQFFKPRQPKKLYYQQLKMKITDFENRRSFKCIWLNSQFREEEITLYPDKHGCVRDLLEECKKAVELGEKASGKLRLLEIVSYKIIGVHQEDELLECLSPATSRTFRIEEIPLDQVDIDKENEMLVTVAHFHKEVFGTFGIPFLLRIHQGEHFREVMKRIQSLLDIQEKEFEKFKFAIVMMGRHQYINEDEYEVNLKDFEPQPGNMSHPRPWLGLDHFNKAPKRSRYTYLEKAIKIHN
Outline: as §1

[8] = biological target: T5, USP8 (UniProt P40818)
T5 sequence (whole entry): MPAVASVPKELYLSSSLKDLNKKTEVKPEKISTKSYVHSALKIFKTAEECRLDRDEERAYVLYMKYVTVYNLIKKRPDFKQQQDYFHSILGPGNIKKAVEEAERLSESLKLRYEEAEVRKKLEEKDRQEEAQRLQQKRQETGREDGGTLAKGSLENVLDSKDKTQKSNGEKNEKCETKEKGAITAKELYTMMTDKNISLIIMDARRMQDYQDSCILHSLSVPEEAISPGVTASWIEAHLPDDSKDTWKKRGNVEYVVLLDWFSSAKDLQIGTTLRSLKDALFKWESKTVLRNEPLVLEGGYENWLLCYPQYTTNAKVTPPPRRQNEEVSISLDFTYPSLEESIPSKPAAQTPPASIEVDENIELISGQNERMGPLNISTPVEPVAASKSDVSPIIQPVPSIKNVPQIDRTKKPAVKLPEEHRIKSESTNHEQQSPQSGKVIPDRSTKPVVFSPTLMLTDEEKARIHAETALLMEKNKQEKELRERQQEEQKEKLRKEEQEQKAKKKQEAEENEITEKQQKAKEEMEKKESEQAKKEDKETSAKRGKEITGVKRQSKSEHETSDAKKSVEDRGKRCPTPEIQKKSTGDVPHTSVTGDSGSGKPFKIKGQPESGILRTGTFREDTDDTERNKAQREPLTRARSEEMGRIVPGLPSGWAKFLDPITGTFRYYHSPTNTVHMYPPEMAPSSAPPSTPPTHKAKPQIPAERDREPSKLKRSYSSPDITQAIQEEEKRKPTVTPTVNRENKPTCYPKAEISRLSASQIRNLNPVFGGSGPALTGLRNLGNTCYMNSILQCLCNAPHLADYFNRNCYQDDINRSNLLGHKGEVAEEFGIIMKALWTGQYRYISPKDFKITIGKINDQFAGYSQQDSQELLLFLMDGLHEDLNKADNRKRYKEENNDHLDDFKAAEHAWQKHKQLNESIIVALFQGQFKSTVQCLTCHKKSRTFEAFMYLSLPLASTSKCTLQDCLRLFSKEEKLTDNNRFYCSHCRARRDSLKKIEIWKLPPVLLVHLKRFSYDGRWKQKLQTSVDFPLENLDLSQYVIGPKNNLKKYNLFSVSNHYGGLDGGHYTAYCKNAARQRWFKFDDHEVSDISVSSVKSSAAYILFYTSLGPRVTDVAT
Outline: as §1

[9] = biological target: USP9X (UniProt Q93008)
Chain of USP9X (Q93008 whole entry): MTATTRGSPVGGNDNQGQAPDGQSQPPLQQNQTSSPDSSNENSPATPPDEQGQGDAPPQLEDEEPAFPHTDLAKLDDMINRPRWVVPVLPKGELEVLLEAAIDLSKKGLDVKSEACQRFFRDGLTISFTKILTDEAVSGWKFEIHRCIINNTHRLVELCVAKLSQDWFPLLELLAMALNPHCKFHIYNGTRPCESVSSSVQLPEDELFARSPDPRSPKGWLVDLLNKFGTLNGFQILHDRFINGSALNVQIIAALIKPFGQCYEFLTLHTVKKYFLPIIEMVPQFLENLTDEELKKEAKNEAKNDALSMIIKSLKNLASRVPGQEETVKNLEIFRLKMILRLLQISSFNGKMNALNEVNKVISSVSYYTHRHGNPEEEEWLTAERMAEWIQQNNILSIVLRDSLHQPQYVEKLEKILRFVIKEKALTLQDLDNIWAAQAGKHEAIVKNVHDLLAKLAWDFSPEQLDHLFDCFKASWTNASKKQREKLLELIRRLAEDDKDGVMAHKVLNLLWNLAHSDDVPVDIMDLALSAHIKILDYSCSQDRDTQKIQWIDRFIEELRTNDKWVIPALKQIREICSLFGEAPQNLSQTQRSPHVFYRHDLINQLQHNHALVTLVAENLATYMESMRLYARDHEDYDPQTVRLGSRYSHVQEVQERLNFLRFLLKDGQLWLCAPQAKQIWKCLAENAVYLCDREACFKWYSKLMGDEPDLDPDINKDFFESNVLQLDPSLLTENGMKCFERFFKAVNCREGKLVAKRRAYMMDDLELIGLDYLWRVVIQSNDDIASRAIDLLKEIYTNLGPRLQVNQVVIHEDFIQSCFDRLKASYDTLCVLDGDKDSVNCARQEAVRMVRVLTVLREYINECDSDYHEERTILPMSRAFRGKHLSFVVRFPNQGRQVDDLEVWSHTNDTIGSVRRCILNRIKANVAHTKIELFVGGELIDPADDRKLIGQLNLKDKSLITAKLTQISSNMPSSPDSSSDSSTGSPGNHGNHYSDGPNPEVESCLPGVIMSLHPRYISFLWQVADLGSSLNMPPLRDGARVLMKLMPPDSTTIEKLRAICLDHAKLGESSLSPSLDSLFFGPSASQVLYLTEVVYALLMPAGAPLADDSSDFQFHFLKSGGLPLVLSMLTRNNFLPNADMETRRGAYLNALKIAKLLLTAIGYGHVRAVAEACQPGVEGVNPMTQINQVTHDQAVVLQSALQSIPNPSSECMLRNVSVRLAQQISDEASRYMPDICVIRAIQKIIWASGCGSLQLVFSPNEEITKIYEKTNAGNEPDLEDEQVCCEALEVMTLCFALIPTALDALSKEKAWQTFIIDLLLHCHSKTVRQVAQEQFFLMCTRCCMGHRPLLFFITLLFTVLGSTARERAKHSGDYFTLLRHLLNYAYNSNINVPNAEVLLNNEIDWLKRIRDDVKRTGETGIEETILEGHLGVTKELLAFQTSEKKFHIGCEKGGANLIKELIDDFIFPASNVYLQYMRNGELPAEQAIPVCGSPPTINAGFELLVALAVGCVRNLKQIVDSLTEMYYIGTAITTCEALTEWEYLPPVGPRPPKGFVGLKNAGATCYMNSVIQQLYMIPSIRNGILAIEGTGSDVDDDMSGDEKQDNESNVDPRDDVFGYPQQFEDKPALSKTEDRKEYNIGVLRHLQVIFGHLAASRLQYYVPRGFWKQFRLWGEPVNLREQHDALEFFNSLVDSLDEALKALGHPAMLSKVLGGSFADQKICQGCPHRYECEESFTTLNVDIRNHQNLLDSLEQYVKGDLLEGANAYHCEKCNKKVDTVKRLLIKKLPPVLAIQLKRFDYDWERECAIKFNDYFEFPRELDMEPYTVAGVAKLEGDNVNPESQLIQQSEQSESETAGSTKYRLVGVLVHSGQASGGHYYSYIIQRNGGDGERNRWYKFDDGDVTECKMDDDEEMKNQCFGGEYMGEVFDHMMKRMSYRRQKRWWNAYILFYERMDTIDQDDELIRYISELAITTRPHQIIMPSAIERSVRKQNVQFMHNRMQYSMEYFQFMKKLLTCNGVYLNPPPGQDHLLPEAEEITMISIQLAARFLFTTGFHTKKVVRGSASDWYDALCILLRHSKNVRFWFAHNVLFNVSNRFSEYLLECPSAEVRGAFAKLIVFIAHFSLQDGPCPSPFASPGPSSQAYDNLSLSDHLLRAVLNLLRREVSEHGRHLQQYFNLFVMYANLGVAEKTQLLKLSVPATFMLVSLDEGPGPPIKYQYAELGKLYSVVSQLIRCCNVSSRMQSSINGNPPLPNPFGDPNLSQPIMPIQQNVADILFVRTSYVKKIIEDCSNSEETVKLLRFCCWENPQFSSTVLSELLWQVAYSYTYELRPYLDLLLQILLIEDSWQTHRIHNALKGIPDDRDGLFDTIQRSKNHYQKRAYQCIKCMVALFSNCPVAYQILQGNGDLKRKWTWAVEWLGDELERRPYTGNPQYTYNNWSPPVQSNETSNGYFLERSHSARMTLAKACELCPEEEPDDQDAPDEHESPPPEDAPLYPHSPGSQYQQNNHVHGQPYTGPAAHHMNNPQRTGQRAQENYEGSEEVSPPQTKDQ
Outline: as §1

[10] = biological target: UniProt O00487
Chain of UniProt O00487 (O00487 whole entry): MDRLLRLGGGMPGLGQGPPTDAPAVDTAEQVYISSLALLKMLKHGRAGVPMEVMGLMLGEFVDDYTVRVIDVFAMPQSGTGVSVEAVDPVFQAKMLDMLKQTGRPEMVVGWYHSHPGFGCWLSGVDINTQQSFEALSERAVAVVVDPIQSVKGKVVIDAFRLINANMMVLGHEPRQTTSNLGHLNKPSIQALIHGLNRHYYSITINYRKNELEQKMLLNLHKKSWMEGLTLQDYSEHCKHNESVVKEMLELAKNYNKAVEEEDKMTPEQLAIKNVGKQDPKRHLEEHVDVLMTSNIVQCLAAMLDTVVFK
Outline: as §1

Measured: log2 ratio of Biotin-Ahx-Ub-VS probe labelling

Cc1cnc2[nH]cc(CCNC(=O)CCl)c2c1
inactive: [1] 0.34 | [2] -0.0833 | [3] -0.00951 | [4] 0.00232 | [5] -0.115 | [6] 0.181 | [7] -0.0122 | [8] -0.428 | [9] -0.0941 | [10] 0.0974
